The values below come from PubChem BioAssay (NCATS).

Each structure is given as a SMILES string. Inconclusive results are not listed. Unmarked numbers belong to inactive results. The source made the active and inactive calls. Calls follow the shape of the dose curve; as a rule, active = well fitted curve in the direction sought with a large enough effect; inconclusive = small, poorly fitted or top-dose-only effect, or another doubt; inactive = no such curve, though single readings can be large; an effect the other way counts as inactive or inconclusive.
% is scaled to controls: 0 for no effect and ±100 for the full control effect.

The first assay can be described thus: qHTS for Inhibitors of ATXN expression: Validation of Cytotoxic Assay (AID 588349). As to conditions: cytotoxicity counter-screen for ATXN expression inhibitors, cell viability; series mostly up to 57.1 µM; activity change, negative = cytotoxicity: at the top concentration. An outline of the steps: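 HEK293, compound dose series, 72 hr / 37 degrees C; viability via CellTiter Glo (intracellular ATP).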
(Quantitative high-throughput screening tests each substance at several concentrations.)
Take `CN(C)c1nc(N(C)C)nc(N(C)C)n1`: the “activity change, negative = cytotoxicity” value is -5.5%.
On the same count and under the same terms, in the case of `NC(CO)C(=O)NNCc1ccc(O)c(O)c1O` (stereo unspecified) it was -14%; in that of `Cc1cnc(C(=O)NCCc2ccc(S(=O)(=O)NC(=O)NC3CCCCC3)cc2)cn1`, -3.81%.
In the case of `COc1nc(C)nc(Cl)c1NC1=NCCN1`, the “activity change, negative = cytotoxicity” value is -3.64%.
For `CCN1CCCC1CNC(=O)c1cc(S(=O)(=O)CC)c(N)cc1OC` (stereo unspecified), the “activity change, negative = cytotoxicity” value was -9.9%.
Same read-out and setting: in the case of `Clc1ccc2nsnc2c1NC1=NCCN1` it was -5.27%.

A short description of the next assay: qHTS for Inhibitors of ATXN expression: Validation (AID 588378). Also: nearly all actives have a fitted effect of over 75% in size. As to conditions: cell-based ATXN2 expression reporter assay, luminescence; series mostly up to 57.1 µM; activity change, negative = inhibition: at the top concentration. An outline of the steps: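 Compounds were pinned onto attached HEK293 cells carrying an ATXN2-firefly luciferase construct and incubated 24 hrs at 37 degrees C. Each well then received a fluorescent viability reagent followed by luciferase substrate for end-point luminescence.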
Turning to `CCc1cccc2c3c([nH]c12)C(CC)(CC(=O)O)OCC3` (stereo unspecified), the “activity change, negative = inhibition” value is -12.7%.
As to `CC1COc2c(N3CCN(C)CC3)c(F)cc3c(=O)c(C(=O)O)cn1c23` (stereo unspecified), the “activity change, negative = inhibition” value was 5.76%.
Same read-out and setting: the figure for `COc1cc2nc(N(C)CCCNC(=O)C3CCCO3)nc(N)c2cc1OC` (stereo unspecified) is -13.5%.
As to `NC(=O)NO`, the “activity change, negative = inhibition” value is -17.8%.
For `C[C@H]1c2cccc(O)c2C(O)=C2C(=O)[C@]3(O)C(O)=C(C(N)=O)C(=O)[C@@H](N(C)C)[C@@H]3[C@@H](O)[C@@H]21`, the “activity change, negative = inhibition” value is 10.2%.
Consider `CC(C(=O)O)c1cccc(C(=O)c2ccccc2)c1` (stereo unspecified), for which the “activity change, negative = inhibition” value is 2.99%.
The same measure, in the same setting: the figure for `CCOC(=O)Nc1ccc(NCc2ccc(F)cc2)nc1N` is -20.6%; for `NC12CC3CC(CC(C3)C1)C2` it is 12.6%.
The same measure, in the same setting: the figure for `CC(C)NCC(O)COc1ccc(CCOCC2CC2)cc1` (stereo unspecified) is -19.6%; for `CCC1(C)CC(=O)NC1=O` (stereo unspecified) it is -8.41%.
Same read-out and setting: in the case of `O=C(C1CCCCC1)N1CC(=O)N2CCc3ccccc3C2C1` (stereo unspecified) it was -13.6%.
Consider `CN1C2CCC1CC(OC(=O)C(CO)c1ccccc1)C2` (stereo unspecified), for which the Potency result was “inactive”.
Regarding `NCCc1cnc[nH]1`, the “activity change, negative = inhibition” value is -4.43%.
On the same count and under the same terms, in the case of `COc1ccc(C2CNC(=O)C2)cc1OC1CCCC1` (stereo unspecified) it was -17.2%; in that of `NCCCCCC(=O)O`, 13.6%.
For the molecule `COc1ccccc1OCC(O)CN1CCN(CC(=O)Nc2c(C)cccc2C)CC1` (stereo unspecified), the “activity change, negative = inhibition” value was -9.33%.
The same measure, in the same setting: the figure for `Nc1nc2c(ncn2COC(CO)CO)c(=O)[nH]1` is -17%.
The same measure, in the same setting: the figure for `CC[N+](CC)(CC)CCOc1cccc(OCC[N+](CC)(CC)CC)c1OCC[N+](CC)(CC)CC` is -10.9%; for `CC12CC3CC(C)(C1)CC(N)(C3)C2` it is -27%.
Same read-out and setting: the figure for `CN(C)c1nc(N(C)C)nc(N(C)C)n1` is 5.07%; for `NC(CO)C(=O)NNCc1ccc(O)c(O)c1O` (stereo unspecified) it is -19.5%.
Turning to `Cc1cnc(C(=O)NCCc2ccc(S(=O)(=O)NC(=O)NC3CCCCC3)cc2)cn1`, the “activity change, negative = inhibition” value was -7.72%.
The same measure, in the same setting: the figure for `COc1nc(C)nc(Cl)c1NC1=NCCN1` is 5.74%.
On the same count and under the same terms, the figure for `CCN1CCCC1CNC(=O)c1cc(S(=O)(=O)CC)c(N)cc1OC` (stereo unspecified) is 0.925%; for `Clc1ccc2nsnc2c1NC1=NCCN1` it is -1.51%.
